The assay in a line: viability loss in A549 lung cells – cell-based, luminescence, dry powder, set 10, cytotoxicity control, dose response (AID 743356). Conditions: CellTiter-Glo ATP luminescence, 72 h; at 26 µM unless noted. A general note: ATP-based viability assays read luminescence as a measure of living cells.

SMILES strings stand for the structures. Values without a mark were called inactive.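 Rule for the calls: active = compounds that cut cell viability with a fitted half-maximal dose no more than twice the top valid dose; inconclusive = flat curve inhibiting 30 to 70%, or a poor fit; inactive = the rest, including any rise in viability.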

Consider `CN1c2ccc(-c3ccc(F)cc3)cc2[C@H]2[C@H](CCN2C(=O)Cc2ccccn2)[C@H]1CO`, for which the max inhibition of viability %, stronger effect = higher value was -16.3%. Then `CN(C)C(=O)c1ccc(N2CCN(C(=O)c3ccc4c(c3)OCO4)CC2)cc1`, with 10.1% [at 0.1 µM].

Consider `CCCNC(=O)N1CC[C@@H]2[C@@H](CO)N(C)c3ccc(-c4ccc(F)cc4)cc3[C@@H]21`, for which the max inhibition of viability %, stronger effect = higher value is -28.2% [at 0.38 µM]. As for `CC(=O)c1ccc(N2CCN(C(=O)c3ccccc3F)CC2)cc1`, the figure is 10.7% [at 0.012 µM]; as for `CNS(=O)(=O)c1ccc(N2CCN(C(=O)c3ccc4c(c3)OCO4)CC2)cc1`, 21.4% [at 0.003 µM]; as for `COC(=O)c1ccc(N2CCN(C(=O)c3ccc4c(c3)OCO4)CC2)cc1`, 15.6% [at 0.1 µM]. As for `CN1c2ccc(-c3cccc(F)c3)cc2[C@H]2[C@H](CCN2C(=O)Nc2ccccc2F)[C@H]1CO`, the figure is -15.8% [at 23.5 µM]; as for `CC(=O)c1ccc(N2CCN(C(=O)c3ccc4c(c3)OCO4)[C@H](C)C2)cc1`, 9.13% [at 12 µM]. As for `CN1c2ccc(-c3cccc(F)c3)cc2[C@@H]2[C@@H](CCN2C(=O)c2ccc3c(c2)OCO3)[C@H]1CO`, the figure is -9.13%; as for `CN1c2ccc(-c3ccc(F)cc3)cc2[C@H]2[C@H](CCN2C(=O)Nc2cc(F)ccc2F)[C@H]1CO`, -3.91% [at 23.5 µM]. As for `COC(=O)CCCCCCC(=O)N1CC[C@@H]2[C@@H](CO)N(C)c3ccc(-c4cccc(F)c4)cc3[C@@H]21`, the max inhibition of viability %, stronger effect = higher value was 8.86% [at 6 µM]. Then `CC(C)NC(=O)N1CC[C@@H]2[C@@H](CO)N(C)c3ccc(-c4ccc(F)cc4)cc3[C@@H]21`, with 12.6% [at 0.05 µM]; and `CC(=O)c1ccc(N2CCN(C(=O)c3ccccc3Cl)CC2)cc1`, with 15.7% [at 0.195 µM]. Then `CN1c2ccc(-c3ccc(F)cc3)cc2[C@H]2[C@H](CCN2C(=O)Cc2cccnc2)[C@H]1CO`, with 13.9% [at 0.0007 µM]; and `COc1ccccc1NC(=O)N1CC[C@@H]2[C@@H](CO)N(C)c3ccc(-c4ccc(F)cc4)cc3[C@@H]21`, with 13.3% [at 0.0015 µM]; and `CN1c2ccc(-c3cccc(F)c3)cc2[C@H]2[C@H](CCN2C(=O)CCCCCCN)[C@H]1CO`, with 15.1% [at 0.0004 µM]. As for `CNC(=O)c1ccc(N2CCN(C(=O)c3ccc4c(c3)OCO4)CC2)cc1`, the figure is -22.9% [at 0.0015 µM]; as for `CN1c2ccc(-c3cccc(F)c3)cc2[C@H]2[C@H](CCN2C(=O)Cc2ccccc2)[C@H]1CO`, -6.91% [at 23.5 µM].

`CC(=O)c1ccc(NCCNC(=O)c2ccc3c(c2)OCO3)cc1`: the max inhibition of viability %, stronger effect = higher value is 9.33% [at 0.0007 µM].

Regarding `CC(C)NC(=O)N1CC[C@@H]2[C@@H](CO)N(C)c3ccc(-c4cccc(F)c4)cc3[C@@H]21`, the max inhibition of viability %, stronger effect = higher value is 14.2% [setting not given]. As for `COCC(=O)N1CC[C@@H]2[C@@H](CO)N(C)c3ccc(-c4cccc(F)c4)cc3[C@@H]21`, the figure is -10.3%; as for `COc1cccc(NC(=O)N2CC[C@@H]3[C@@H](CO)N(C)c4ccc(-c5cccc(F)c5)cc4[C@@H]32)c1`, -9.56%. Consider `CN1c2ccc(-c3cccc(F)c3)cc2[C@H]2[C@H](CCN2C(=O)CCCCCCC(=O)O)[C@H]1CO`, for which the max inhibition of viability %, stronger effect = higher value was -12.9%.

On to `COc1ccc(NC(=O)N2CC[C@@H]3[C@@H](CO)N(C)c4ccc(-c5cccc(F)c5)cc4[C@@H]32)cc1`, for which the max inhibition of viability %, stronger effect = higher value was -13.8% [at 0.0235 µM]. As for `CN1c2ccc(-c3ccc(F)cc3)cc2[C@H]2[C@H](CCN2C(=O)Nc2ccc(F)cc2)[C@H]1CO`, the figure is 18.3% [at 0.05 µM].

With `COc1ccccc1NC(=O)N1CC[C@@H]2[C@@H](CO)N(C)c3ccc(-c4cccc(F)c4)cc3[C@@H]21`, the max inhibition of viability %, stronger effect = higher value was -10.1% [at 23.5 µM]. On to `CN1c2ccc(-c3cccc(F)c3)cc2[C@H]2[C@H](CCN2C(=O)c2ccc3c(c2)OCO3)[C@@H]1CO`, for which the max inhibition of viability %, stronger effect = higher value is -9.58%. As for `CCCCCCCC(=O)N1CC[C@@H]2[C@@H](CO)N(C)c3ccc(-c4cccc(F)c4)cc3[C@@H]21`, the figure is 20.6% [at 0.006 µM]; as for `CN1c2ccc(-c3cccc(F)c3)cc2[C@H]2[C@H](CCN2C(=O)Cc2cccnc2)[C@H]1CO`, -2.44%; as for `CC(=O)c1ccc(N2CC3(CN(C(=O)c4ccc5c(c4)OCO5)C3)C2)cc1`, -11.2% [setting not given].

On to `COc1ccc(NC(=O)N2CC[C@@H]3[C@@H](CO)N(C)c4ccc(-c5ccc(F)cc5)cc4[C@@H]32)cc1`, for which the max inhibition of viability %, stronger effect = higher value is -9.64%. Take `CN1c2ccc(-c3cccc(F)c3)cc2[C@@H]2[C@@H](CCN2C(=O)c2ccc3c(c2)OCO3)[C@@H]1CO`: the max inhibition of viability %, stronger effect = higher value is -3.11%. For `CC(=O)c1ccc(N2CCN(C(=O)c3ccc4c(c3)OCO4)CC2)cc1`, the max inhibition of viability %, stronger effect = higher value was 20.5% [at 0.8 µM]. As for `COc1ccccc1C(=O)N1CCN(c2ccc(C(C)=O)cc2)CC1`, the figure is 13.9% [at 0.012 µM]; as for `CCC(=O)N1CC[C@@H]2[C@@H](CO)N(C)c3ccc(-c4ccc(F)cc4)cc3[C@@H]21`, -5.87% [at 0.09 µM].

For the origin of these results see PubChem BioAssay AID743356 (Broad Institute, 2014).
